HepG2 viability = kills HepG2 cells in TGF-b inhibitor counter-screen | HepG2 CAGA-GFP viability, ATP luminescence, 18 h | Potency, µM (top dose mostly 46.1 µM), inactives show top-dose activity change, negative = cytotoxicity, actives largely listed as cytotoxic | hit rate 0.76% among 410,000 | AID 588856; note: potency is the fitted concentration of half-maximal effect
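HepG2 CAGA-GFP cells (1000/well, DMEM with 1% FBS) received compound, then TGF-beta at 500 pg/mL final, and were incubated 18 hours at 37 degrees C. Viability was read by CellTiter-Glo luminescence. Media-only wells were set as complete cell-killing and DMSO as no toxicity.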
TGFb inhibitor = blocks TGF-b signaling. HepG2 CAGA-GFP TGF-b/SMAD3 reporter, GFP fluorescence, 18 h; TGF-beta stimulated, 500 pg/mL final. Potency, µM (highest dose often 46.1 µM), for inactives: top-dose activity, negative = inhibition, usual class: inhibitors. hit rate 1.2% among 410,000. AID 588855; note: potency is the fitted concentration of half-maximal effect; % is set by controls: 0 for no effect and ±100 for the full control effect; nearly all actives have a fitted effect of over 65% in size
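HEPG2 CAGA-GFP reporter cells (1000/well, DMEM with 1% FBS) received compounds, then recombinant TGF-beta at 500 pg/mL final for 18 hours at 37 degrees C. Per-cell GFP summed per well was normalised to unstimulated and stimulated DMSO controls before curve fitting.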
TDP1 cell CPT = DT40-hTDP1 cell growth loss with CPT; AID 686979; hit rate 12% among 420,000; Potency, µM (series often up to 46.2 µM), for inactives: at the highest dose activity change, negative = growth inhibition, hits mostly inhibitors; chicken DT40 Tdp1-/-;hTDP1 cells + 20 nM CPT, ATP luminescence, 48 h; note: potency is the fitted concentration of half-maximal effect; % is set by controls: 0 for no effect and ±100 for the full control effect; nearly all actives have a fitted effect of over 55% in size
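Chicken DT40 Tdp1-/- cells stably complemented with human TDP1 were seeded at 400 cells/well in medium containing 20 nM camptothecin, exposed to pin-transferred compounds, and grown at 37 °C for at least 48 hr. Viability was read as ATP luminescence.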
IL1B secr inh = inhibitors of inflammasome signaling (IL-1 beta secretion) | THP-1 LPS/ATP IL-1B secretion, AlphaLISA, 16 h; stronger effect = lower value | activity change, % at 57.5 µM | hit rate 4.7% among 360,000 | AID 743279; in the data active = activity change below about -50%; inconclusive = mostly about -30% to -49%; note: % is set by controls: 0 for no effect and ±100 for the full control effect
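Secreted IL-1B measured by AlphaLISA bead assay after 16 h compound exposure of THP-1 cells; compounds (final up to 57.5 uM) added 1 h before LPS (250 ng/mL) and ATP (1.25 mM) stimulation; lower signal means less secretion.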
S-ASM inh = human S-ASM enzyme inhibition. P17405. placental ASM, HMU-PC fluorogenic substrate, 60 min. hit rate 0.006% among 340,000. Potency, µM (doses to about 57.5 µM), for the others: top-dose activity change, negative = inhibition, most hits filed as inhibitors; note: potency is the fitted concentration of half-maximal effect
Target sequence (P17405 47-631 limits assumed): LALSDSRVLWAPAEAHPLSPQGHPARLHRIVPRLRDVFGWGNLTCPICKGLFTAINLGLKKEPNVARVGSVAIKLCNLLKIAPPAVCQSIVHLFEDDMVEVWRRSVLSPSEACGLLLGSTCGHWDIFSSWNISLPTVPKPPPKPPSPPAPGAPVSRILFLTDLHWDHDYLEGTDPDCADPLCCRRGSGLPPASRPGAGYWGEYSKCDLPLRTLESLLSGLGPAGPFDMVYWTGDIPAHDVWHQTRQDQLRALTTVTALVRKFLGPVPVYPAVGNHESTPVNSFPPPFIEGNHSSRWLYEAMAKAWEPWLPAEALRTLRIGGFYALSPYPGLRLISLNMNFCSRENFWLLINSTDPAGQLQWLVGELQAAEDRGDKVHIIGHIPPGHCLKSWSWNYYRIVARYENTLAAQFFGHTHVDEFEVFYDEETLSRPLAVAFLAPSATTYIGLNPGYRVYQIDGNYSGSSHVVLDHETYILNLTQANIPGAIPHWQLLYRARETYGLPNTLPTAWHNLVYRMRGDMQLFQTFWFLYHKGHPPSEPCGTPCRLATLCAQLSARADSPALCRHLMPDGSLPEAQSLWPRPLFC
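Fluorogenic HMU-PC substrate (9 uM final) is turned over by placental ASM in 60 min at 37 C after a 10 min compound preincubation. Reaction ended by alkaline stop (pH 10), with fluorescence read at 386/447 nm.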
DT40 TDP1 no CPT = qHTS for Inhibitors of human tyrosyl-DNA phosphodiesterase 1 (TDP1): qHTS in cells in absence of CPT; DT40 Tdp1-/- hTDP1 cells, no CPT, ATP luminescence, 48 h; Potency, µM (top dose mostly 46.2 µM), for inactives: at the top dose activity change, negative = growth inhibition, most hits filed as inhibitors; hit rate 15% among 420,000; AID 686978, 2013; note: potency is the fitted concentration of half-maximal effect; % is set by controls: 0 for no effect and ±100 for the full control effect; nearly all actives have a fitted effect of over 55% in size
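Chicken DT40 Tdp1-/- cells complemented with human TDP1, screened without camptothecin (DMSO vehicle only), 400 cells/well. Compounds pin-transferred, cells incubated at 37 °C for at least 48 hr. Growth read as ATP-dependent luminescence (CellTiter-Glo, 30 min at RT).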
* hit, by the source's call; ? = inconclusive; nt = not tested or not shown; [ ] = another dose, or the depositor's remark. Compounds with a hit are over-represented: about 19% of the library has one in this group of screens. Unless noted, calls come from the whole dose curve; as a rule, active = well fitted curve in the direction sought with a large enough effect; inconclusive = small, poorly fitted or top-dose-only effect, or another doubt; inactive = no such curve, though single readings can be large; an effect the other way counts as inactive or inconclusive.

SMILES	HepG2 viability	TGFb inhibitor	TDP1 cell CPT	IL1B secr inh	S-ASM inh	DT40 TDP1 no CPT
COc1ccc(C)cc1NS(=O)(=O)c1ccc2[nH]c(=O)c(=O)[nH]c2c1	-4.4%	1.8%	-10.8%	nt	nt	9.5%
Cn1c(C(=O)NCCCN2CCCCCC2)cc2c(=O)n(C)c3ccccc3c21	-4.8%	13.7%	18.4µM*	-29.4	5.0%	?
CN(C)C(=O)CNc1ccn2nc(-c3cccc(OCCN4CCOCC4)c3)cc2n1	0.6%	3.8%	11.1%	-1.0	nt	-27.5%
COc1cc2c(cc1OC)C(COc1cc(C)cc(C)c1)N(C(C)=O)CC2 (stereo unspecified)	-4.0%	-9.1%	?	-6.4	2.3%	?
C[C@H](NC(=O)c1ncn2c1c(=O)[nH]c1ccc(Br)cc12)c1ccccc1	1.3%	10.8%	?	6.7	nt	?
CC(C)(C)n1nnnc1C(c1cccs1)N1CCN(C/C=C/c2ccccc2)CC1 (stereo unspecified)	2.9%	-3.4%	?	-9.5	nt	?
COc1ccc(-c2nc3c(=O)n(C)c(=O)nc-3n(C)n2)cc1	0.562µM*	0.355µM*	0.0891µM*	nt	nt	0.447µM*
Cc1cc(C)c(NC(=O)CCCn2c(C)c3cnn(-c4ccccc4)c(=O)c3c2C)c(C)c1	-35.6%	?	?	nt	nt	23.1µM*
O=C1CC[C@@H](CN(Cc2ccccn2)Cc2nc(Cc3ccccc3)no2)N1	19.8%	0.7%	11.3%	11.8	9.2%	-23.3%
Cc1cc(C)cc(OCC(=O)NC(Cc2c[nH]c3ccccc23)C(=O)O)c1 (stereo unspecified)	6.3%	1.4%	-22.2%	nt	nt	0.1%
O=C(COc1ccc(Nc2ccccc2)cc1)Nc1ccncc1	-6.8%	-6.9%	?	?	-1.4%	16.4µM*
Cc1ccc(C(=O)N2CCCC(C(=O)c3ccc(Cl)cc3C)C2)cn1 (stereo unspecified)	-26.9%	-2.1%	-29.3%	1.4	-0.6%	20.6µM*
COc1ccc(-c2nnc(SCC(=O)Nc3ccccc3OC)o2)cc1	-43.7%	-10.0%	?	-1.2	2.1%	-28.5%
CC(C)c1nn2c(=O)cc(COC(=O)c3ccccc3NC(=O)COc3ccccc3)nc2s1	2.7%	2.3%	5.1%	nt	nt	?
Cc1nn(CC(=O)N2CCC(C)CC2)c(=O)c2nn(-c3ccccc3)c(C)c12	4.7%	-0.4%	5.6%	-10.1	-3.1%	2.3%
Cc1ccc(OCC(=O)Nc2ccc3c(c2)nc(CCN2CCN(c4ccccn4)CC2)n3C)cc1	-11.8%	-2.7%	23.1µM*	47.8	nt	20.6µM*
Cc1ccccc1OCCCSc1nc2ccccc2[nH]1	-16.0%	?	?	-81.3*	-5.0%	16.4µM*
O=C1C=CC(=O)C(CNc2ccc(C(=O)OCc3ccccc3)cc2)=C1	-47.3%	0.0%	5.8µM*	-100.2*	-6.2%	4.11µM*
CCN(c1ccccc1)S(=O)(=O)c1ccc(NC(=O)c2cc(=O)c3ccc(C)c(C)c3o2)cc1	-12.9%	-5.1%	10.3µM*	nt	nt	11.6µM*
CCN(c1ccc(OC)cc1)S(=O)(=O)c1csc(C(N)=O)c1	-2.7%	-1.0%	?	13.7	0.1%	-28.3%
O=C(/C=C/c1ccc2c(c1)OCO2)c1ccc(O)cc1O	-20.0%	?	?	-94.5*	-16.5%	?
Cc1noc(C)c1COc1ccc(C(=O)N2CCC(C)CC2)cc1	-24.8%	-15.5%	?	28.0	0.9%	?
Cc1ccc(NC(=O)N2CCCC2C(=O)NCc2ccc(Cl)cc2)cc1 (stereo unspecified)	14.9%	-8.7%	-2.8%	?	0.2%	1.0%
